Test results as given in PubChem BioAssay (NCATS).
Unmarked numbers belong to inactive results. Inconclusive results are not listed. Activity calls are given as the source filed them. Unless noted, the call rests on the fitted dose curve; in most records, active means well fitted inhibition curve with a large enough effect; inconclusive means small, poorly fitted or top-dose-only effect; inactive means flat fitted curve, though single readings scatter.

molecular target: Phospholipid hydroperoxide glutathione peroxidase GPX4 (Homo sapiens) (UniProt P36969); test: Primary qHTS Assay for Inhibitors of Recombinant Selenoprotein Glutathione Peroxidase 4 (GPX4) (AID 1845192); settings: recombinant GPX4, GR-coupled NADPH fluorescence, 15 min; series mostly up to 50 µM; activity change, negative = inhibition: at the top concentration; further: nearly all actives have a fitted effect of over 65% in size; on activity change, negative = inhibition: on the % scale 0 is the no-effect control and ±100 the full control effect
Sequence (P36969 whole entry, looked up): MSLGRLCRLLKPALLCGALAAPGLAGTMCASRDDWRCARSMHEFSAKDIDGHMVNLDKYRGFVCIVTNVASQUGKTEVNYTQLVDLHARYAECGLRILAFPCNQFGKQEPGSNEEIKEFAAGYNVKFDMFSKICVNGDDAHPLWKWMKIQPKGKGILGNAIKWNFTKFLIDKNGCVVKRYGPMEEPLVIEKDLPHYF
How it was run: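 NADPH consumption, followed by fluorescence at 340/450 nm between 0 and 15 min, reports GPX4 activity via coupled glutathione reductase (100 nM). Enzyme 200 nM was pre-exposed to compound 30 min; 0.5 mM cumene hydroperoxide and 1 mM GSH served as substrates.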

Row | Structure (SMILES) | Potency | outcome | activity change, negative = inhibition
1 | C[C@]12CCC3=C4CCC(=O)C=C4CC[C@H]3[C@@H]1CC[C@@]2(O)CC#N | inactive |  | 
2 | CC(C)=CCC[C@](C)(O[C@@H]1O[C@H](CO[C@@H]2O[C@H](CO)[C@@H](O)[C@H](O)[C@H]2O)[C@@H](O)[C@H](O)[C@H]1O)[C@H]1CC[C@]2(C)[C@@H]1[C@H](O)C[C@@H]1[C@@]3(C)CC[C@H](O[C@@H]4O[C@H](CO)[C@@H](O)[C@H](O)[C@H]4O[C@@H]4O[C@H](CO)[C@@H](O)[C@H](O)[C@H]4O)C(C)(C)[C@@H]3CC[C@]12C |  | inactive [at 27.8 µM] | 
3 | O=C(/C=C\n1cnc(-c2cc(C(F)(F)F)cc(C(F)(F)F)c2)n1)NNc1ccccn1 |  |  | 4.33%
4 | C=CC(=O)Nc1cccc(Oc2nc(Nc3ccc(N4CCN(C)CC4)c(F)c3)nc3[nH]ccc23)c1 |  |  | -6.7%
5 | O=S(=O)(Nc1ccc(-c2cccnc2)c2cccnc12)c1cccc(C(F)(F)F)c1 |  |  | -8.88%
6 | CC(C)n1ncnc1-c1cn2c(n1)-c1ccc(O[C@@H](C)C(N)=O)cc1OCC2 |  |  | 3.91%
7 | COc1ccc2[nH]c3c(c2c1)CCN[C@]31CS[C@@H]2c3c(OC(C)=O)c(C)c4c(c3[C@H](COC1=O)N1[C@@H]2[C@H]2c3c(cc(C)c(OC)c3O)C[C@@H]([C@@H]1O)N2C)OCO4 |  |  | -15.3% [at 9.73 µM]
8 | COc1cc([C@@H]2c3cc4c(cc3[C@@H](O[C@@H]3O[C@@H]5CO[C@@H](c6cccs6)O[C@H]5[C@H](O)[C@H]3O)[C@H]3COC(=O)[C@H]23)OCO4)cc(OC)c1O |  |  | -0.821%
9 | C=C1CCC[C@]2(C)C=C3OC(=O)C(C)=C3C[C@@H]12 |  |  | 0.0647%
10 | COc1cc(C)[nH]c(=O)c1CN1CCc2c(Cl)cc([C@H](OC)C3COC3)c(Cl)c2C1=O |  | inactive | 
11 | CC1=NN(c2ccc(C(=O)O)cc2)C(=O)/C1=C/c1ccc(-c2cc(C)c(C)cc2[N+](=O)[O-])o1 |  |  | -18.3%

tested on: not listed separately; test: qHTS drug screen for cell cycle checkpoint inhibitors in PARPi-resistant BRCA-mutant ovarian cancer cell lines. (AID 1963452; calls by dose curve; further: potency means the concentration at half of the fitted maximal effect); settings: PEO1/OlaR viability, CellTiter-Glo luminescence, 96 h
How it was run: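 PEO1, PEO4 and PEO1/OlaR ovarian cancer cells, 600 per well, exposed 96 h at 37C to a dilution series. Viability read by CellTiter-Glo luminescence, normalized to DMSO and empty wells; activity summarized as Z-AUC.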

Row | Structure (SMILES) | Potency
12 | CC[C@@]1(O)C(=O)OCc2c1cc1n(c2=O)Cc2c-1nc1ccccc1c2CCNC(C)C | 17.4 nM (active)
13 | COc1ccc2[nH]c3c(c2c1)CCN[C@]31CS[C@@H]2c3c(OC(C)=O)c(C)c4c(c3[C@H](COC1=O)N1[C@@H]2[C@H]2c3c(cc(C)c(OC)c3O)C[C@@H]([C@@H]1O)N2C)OCO4 | 31.7 nM (active)
14 | COc1cc([C@@H]2c3cc4c(cc3[C@@H](O[C@@H]3O[C@@H]5CO[C@@H](c6cccs6)O[C@H]5[C@H](O)[C@H]3O)[C@H]3COC(=O)[C@H]23)OCO4)cc(OC)c1O | 87.1 nM (active)
